Key:
Test in all cases: log2 ratio of Biotin-Ahx-Ub-VS probe labelling (fragment/DMSO); higher = less target engagement (more negative = stronger competition), active = hit call of the paper (q ≤ 0.05, log2 ratio ≤ -1)
Conditions in all cases: compound concentration: 200 uM; treatment time: 3 h
OTUD6B = target: T1, OTUD6B (UniProt Q8N6M0)
T1 sequence (whole entry): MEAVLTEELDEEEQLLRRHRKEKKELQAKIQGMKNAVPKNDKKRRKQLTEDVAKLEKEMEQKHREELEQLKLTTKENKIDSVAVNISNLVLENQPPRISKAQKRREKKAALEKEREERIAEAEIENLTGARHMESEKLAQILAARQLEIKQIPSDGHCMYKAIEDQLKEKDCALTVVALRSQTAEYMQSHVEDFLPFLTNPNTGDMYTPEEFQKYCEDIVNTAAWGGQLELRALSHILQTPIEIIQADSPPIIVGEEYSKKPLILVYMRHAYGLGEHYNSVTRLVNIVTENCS
Method in brief: (§1)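 HEK293T lysate (495 µg per sample, in Tris/CHAPS/IGEPAL buffer with protease inhibitors) was exposed in triplicate for 3 h to fragment at 200 µM or to vehicle, then to Biotin-Ahx-Ub-VS at 0.5 µM final for 1 h. Labelled DUBs were enriched on NeutrAvidin, digested with LysC and trypsin, and analysed by diaPASEF LC-MS/MS. Spectronaut label-free quantities were normalised to the global median, and values are average log2 ratios of fragment over vehicle from an unpaired t-test. Only proteins with ≥2 unique peptides were used.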

OTUD7B = target: T2, OTUD7B (UniProt Q6GQQ9)
T2 sequence (whole entry): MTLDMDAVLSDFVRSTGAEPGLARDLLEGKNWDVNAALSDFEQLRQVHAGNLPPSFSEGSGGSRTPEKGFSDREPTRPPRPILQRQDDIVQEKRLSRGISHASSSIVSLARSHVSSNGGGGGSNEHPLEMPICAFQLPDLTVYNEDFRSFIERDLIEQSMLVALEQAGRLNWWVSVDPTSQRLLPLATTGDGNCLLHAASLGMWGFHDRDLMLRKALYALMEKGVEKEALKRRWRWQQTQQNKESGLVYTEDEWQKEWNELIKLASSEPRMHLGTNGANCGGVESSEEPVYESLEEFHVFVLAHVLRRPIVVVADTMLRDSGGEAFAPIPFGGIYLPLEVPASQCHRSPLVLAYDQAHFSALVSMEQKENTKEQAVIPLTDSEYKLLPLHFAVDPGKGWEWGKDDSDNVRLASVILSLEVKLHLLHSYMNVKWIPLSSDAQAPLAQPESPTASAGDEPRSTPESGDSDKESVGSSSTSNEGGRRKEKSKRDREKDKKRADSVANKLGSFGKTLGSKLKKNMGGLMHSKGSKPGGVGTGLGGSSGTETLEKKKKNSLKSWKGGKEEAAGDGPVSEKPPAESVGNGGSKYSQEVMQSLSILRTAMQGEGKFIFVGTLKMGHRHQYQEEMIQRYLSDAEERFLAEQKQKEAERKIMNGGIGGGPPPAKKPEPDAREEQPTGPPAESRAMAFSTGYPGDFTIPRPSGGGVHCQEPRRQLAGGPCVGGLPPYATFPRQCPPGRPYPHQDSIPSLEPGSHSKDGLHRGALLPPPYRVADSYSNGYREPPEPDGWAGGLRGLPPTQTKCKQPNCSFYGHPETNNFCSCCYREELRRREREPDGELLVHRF
Method in brief: as §1

PRPF8 = PRPF8 (UniProt Q6P2Q9)
Method in brief: as §1

PSMD7 = target: T3, PSMD7 (UniProt P51665)
T3 sequence (whole entry): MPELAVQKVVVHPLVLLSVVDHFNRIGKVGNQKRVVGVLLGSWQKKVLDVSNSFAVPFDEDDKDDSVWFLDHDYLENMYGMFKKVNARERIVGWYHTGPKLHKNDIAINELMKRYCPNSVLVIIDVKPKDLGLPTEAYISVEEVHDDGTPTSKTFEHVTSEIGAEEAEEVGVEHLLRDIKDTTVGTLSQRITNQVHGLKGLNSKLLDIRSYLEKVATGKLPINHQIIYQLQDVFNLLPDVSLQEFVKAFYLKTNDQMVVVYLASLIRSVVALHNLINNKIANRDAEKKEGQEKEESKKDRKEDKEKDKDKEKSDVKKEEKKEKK
Method in brief: as §1

UCHL1 = UCHL1 (UniProt P09936)
Chain of UCHL1 (P09936 whole entry, looked up): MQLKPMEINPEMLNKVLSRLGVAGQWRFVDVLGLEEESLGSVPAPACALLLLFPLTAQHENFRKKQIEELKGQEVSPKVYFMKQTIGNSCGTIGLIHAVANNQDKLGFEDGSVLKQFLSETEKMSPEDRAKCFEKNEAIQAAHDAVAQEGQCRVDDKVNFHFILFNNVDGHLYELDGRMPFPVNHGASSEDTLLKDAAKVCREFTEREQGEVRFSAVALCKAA
Method in brief: as §1

UCHL3 = target: T4, UCHL3 (UniProt P15374)
T4 sequence (whole entry): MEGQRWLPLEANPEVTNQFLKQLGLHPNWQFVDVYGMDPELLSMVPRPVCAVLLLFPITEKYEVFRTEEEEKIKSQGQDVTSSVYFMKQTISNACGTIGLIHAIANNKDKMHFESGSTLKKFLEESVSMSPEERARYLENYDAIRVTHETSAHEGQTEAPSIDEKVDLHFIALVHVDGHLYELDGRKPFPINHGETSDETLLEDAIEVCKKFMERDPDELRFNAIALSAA
Method in brief: as §1

UCHL5 = target: T5, UCHL5 (UniProt Q9Y5K5)
T5 sequence (whole entry): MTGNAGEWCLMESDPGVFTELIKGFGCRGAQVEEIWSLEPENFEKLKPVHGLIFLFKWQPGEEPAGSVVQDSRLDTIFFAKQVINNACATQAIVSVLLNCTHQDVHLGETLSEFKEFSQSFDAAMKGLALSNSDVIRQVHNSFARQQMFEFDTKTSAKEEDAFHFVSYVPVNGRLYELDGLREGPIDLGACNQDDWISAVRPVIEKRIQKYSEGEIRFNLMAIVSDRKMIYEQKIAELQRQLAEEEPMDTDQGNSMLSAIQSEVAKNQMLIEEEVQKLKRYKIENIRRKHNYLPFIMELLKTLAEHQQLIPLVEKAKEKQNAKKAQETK
Method in brief: as §1

USP10 = USP10 (UniProt Q14694)
Chain of USP10 (Q14694 whole entry): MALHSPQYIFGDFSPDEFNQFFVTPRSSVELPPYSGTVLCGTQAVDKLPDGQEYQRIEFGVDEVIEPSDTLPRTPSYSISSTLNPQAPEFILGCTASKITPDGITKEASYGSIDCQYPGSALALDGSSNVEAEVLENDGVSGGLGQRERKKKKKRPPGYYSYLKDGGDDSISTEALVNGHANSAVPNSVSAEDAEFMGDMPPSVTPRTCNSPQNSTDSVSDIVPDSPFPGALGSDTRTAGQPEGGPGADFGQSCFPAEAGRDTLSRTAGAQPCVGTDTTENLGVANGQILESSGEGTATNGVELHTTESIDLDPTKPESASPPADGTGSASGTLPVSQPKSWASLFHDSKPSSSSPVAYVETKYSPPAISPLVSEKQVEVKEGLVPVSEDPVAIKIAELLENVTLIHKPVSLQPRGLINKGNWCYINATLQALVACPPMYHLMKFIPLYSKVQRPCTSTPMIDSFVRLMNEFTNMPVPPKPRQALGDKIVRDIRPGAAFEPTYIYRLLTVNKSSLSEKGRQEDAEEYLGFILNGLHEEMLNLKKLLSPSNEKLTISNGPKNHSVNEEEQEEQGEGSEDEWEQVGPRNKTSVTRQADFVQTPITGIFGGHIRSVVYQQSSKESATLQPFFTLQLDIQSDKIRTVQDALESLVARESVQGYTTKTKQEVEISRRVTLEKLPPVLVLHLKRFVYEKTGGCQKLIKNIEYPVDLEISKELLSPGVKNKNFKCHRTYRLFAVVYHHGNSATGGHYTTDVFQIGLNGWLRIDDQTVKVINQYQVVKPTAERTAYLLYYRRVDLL
Method in brief: as §1

USP15 = target: T6, USP15 (UniProt Q9Y4E8)
T6 sequence (whole entry): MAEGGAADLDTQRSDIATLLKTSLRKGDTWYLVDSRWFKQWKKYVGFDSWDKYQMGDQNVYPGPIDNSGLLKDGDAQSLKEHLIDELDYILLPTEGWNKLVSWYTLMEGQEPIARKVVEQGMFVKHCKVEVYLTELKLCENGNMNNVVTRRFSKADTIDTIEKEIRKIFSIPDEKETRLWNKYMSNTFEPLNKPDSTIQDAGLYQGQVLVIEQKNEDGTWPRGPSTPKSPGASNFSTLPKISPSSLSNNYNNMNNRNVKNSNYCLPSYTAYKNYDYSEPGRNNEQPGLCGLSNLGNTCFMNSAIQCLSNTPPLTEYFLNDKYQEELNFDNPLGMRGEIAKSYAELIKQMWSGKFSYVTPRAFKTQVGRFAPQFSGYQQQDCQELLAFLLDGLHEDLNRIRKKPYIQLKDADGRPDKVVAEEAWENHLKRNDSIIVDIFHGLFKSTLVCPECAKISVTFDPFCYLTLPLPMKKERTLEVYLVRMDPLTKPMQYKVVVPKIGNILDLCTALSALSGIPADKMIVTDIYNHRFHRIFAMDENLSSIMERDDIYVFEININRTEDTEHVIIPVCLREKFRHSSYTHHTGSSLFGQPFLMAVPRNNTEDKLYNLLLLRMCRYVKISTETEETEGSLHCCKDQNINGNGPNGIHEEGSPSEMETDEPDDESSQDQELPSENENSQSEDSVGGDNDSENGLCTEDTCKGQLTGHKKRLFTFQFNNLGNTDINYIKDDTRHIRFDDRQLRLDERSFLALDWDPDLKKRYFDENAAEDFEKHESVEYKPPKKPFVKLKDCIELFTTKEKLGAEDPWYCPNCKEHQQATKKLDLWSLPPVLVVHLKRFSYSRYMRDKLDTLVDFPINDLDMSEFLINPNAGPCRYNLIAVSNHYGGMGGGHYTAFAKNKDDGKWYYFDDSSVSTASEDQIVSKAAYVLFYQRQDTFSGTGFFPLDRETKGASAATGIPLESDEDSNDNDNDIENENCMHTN
Method in brief: as §1

USP16 = USP16 (UniProt Q9Y5T5)
Chain of USP16 (Q9Y5T5 whole entry, looked up): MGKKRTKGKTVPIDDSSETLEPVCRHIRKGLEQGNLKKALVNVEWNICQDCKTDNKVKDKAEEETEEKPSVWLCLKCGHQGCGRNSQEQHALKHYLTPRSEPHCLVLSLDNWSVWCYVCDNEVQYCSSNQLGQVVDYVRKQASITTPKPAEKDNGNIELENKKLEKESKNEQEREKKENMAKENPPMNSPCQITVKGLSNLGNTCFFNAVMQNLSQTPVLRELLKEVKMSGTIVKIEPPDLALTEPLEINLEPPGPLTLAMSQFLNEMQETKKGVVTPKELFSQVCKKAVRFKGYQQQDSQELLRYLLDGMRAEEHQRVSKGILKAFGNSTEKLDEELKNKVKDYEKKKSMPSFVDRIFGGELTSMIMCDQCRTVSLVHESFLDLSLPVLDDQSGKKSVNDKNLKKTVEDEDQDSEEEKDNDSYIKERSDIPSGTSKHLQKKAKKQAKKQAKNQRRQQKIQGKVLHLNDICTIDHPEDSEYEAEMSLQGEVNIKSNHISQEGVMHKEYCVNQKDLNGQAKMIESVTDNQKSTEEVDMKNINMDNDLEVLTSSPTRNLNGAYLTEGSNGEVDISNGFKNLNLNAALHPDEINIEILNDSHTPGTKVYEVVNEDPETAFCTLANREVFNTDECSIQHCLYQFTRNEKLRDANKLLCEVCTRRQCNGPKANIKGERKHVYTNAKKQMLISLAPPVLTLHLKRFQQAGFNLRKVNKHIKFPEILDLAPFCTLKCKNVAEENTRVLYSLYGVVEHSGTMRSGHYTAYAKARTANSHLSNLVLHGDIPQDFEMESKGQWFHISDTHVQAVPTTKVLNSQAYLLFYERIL
Method in brief: as §1

Measured: log2 ratio of Biotin-Ahx-Ub-VS probe labelling

O=C(CCl)NCCC1=CCCCC1
inactive: OTUD6B -0.254 | OTUD7B -0.269 | PRPF8 0.145 | PSMD7 0.0106 | UCHL3 0.284 | UCHL5 -0.111 | USP10 -0.0126 | USP15 -0.103 | USP16 -0.0314
active: UCHL1 -1.6

From the supplement of paper PMC11732987, “Enantioselective OTUD7B fragment discovery through chemoproteomics screening and high-throughput optimisation” (Communications Chemistry, 2025)
